Data as given in PubChem BioAssay (NCATS).
A number with no mark means an inactive call. Results filed as inconclusive are left out. Where a call stands in place of a potency, no number is given. The source made the active and inactive calls. Calls follow the shape of the dose curve; as a rule, active = well fitted curve in the direction sought with a large enough effect; inconclusive = small, poorly fitted or top-dose-only effect, or another doubt; inactive = no such curve, though single readings can be large; an effect the other way counts as inactive or inconclusive. Where a SMILES comes first, the peptide text is derived from it. The star is where a group is joined. AMC = Cc1cc(=O)oc2cc(N*)ccc12; βNA = c1ccc2cc(N*)ccc2c1; Cbz = O=C(OCc1ccccc1)*

Legend:
[1] = system: Nanoluciferase (engineered Oplophorus gracilirostris luciferase); experiment: Primary Nanoluciferase (NLuc) qHTS assay for identification of artifact compounds. (AID 1845222); also: potency is read from the fitted curve at half-maximal effect;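 as to activity, negative = inhibition: NLuc secreted into diluted conditioned medium of S16 cells; series mostly up to about 54 µM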
Outline: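 Concentration-response data were obtained by luminescence after 5 min with Nano-Glo substrate at 1:100. The enzyme was diluted S16 NLuc-expressing cell medium, preincubated with compound for 15 min at RT. Curves were fitted with a 4-parameter Hill model.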

[2] = Primary redox qHTS assay for identification of artifact compounds. (AID 1845223)
Outline: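 Amplex Red (25 uM) and HRP (250 mU/mL) in HBSS, with compounds for 15 min, then 250 uM DTT for 30 min, room temperature, dark. Fluorescence 525/598 nm read; normalized to DMSO and 10 uM DA3003; Hill fit.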

Structure (SMILES)	Potency [1]	Potency [2]	activity, negative = inhibition [1]	redox activity (% of DA3003) [2]
COC(=O)C1=COC(OC2OC(CO)C(O)C(O)C2O)C2C(C)CC(=O)C12O (stereo unspecified)	inactive	inactive		
O=C(Nc1ccc(N2CCC(C(=O)N3CCOCC3)CC2)cc1)c1cnc(Oc2ccccc2)nc1	inactive	inactive		
CC(C)/C=C1/NC(=O)C(C(C)C)n2c1nc1c(O)cccc1c2=O (stereo unspecified)	inactive	inactive		
CC(C)C1NC(=O)C2CCCN2C1=O (stereo unspecified)	inactive	inactive		
C/C1=C\CC[C@]2(C)O[C@H]2C(=O)c2c(C)coc2C1	inactive	inactive		
CC(C)(O)C1CCC2(C)CCCC(C)(O)C2C1 (stereo unspecified)	inactive	inactive		
C/C=C/C=C/C(=O)OC1CC/C=C/C(O)C(O)C(CCC)OC1=O (stereo unspecified)	inactive	inactive		
O=C(c1ccc(Cl)c([N+](=O)[O-])c1)N1CCN(c2ccccc2F)CC1	inactive	inactive		
C[C@@H]1C[C@@H](O)[C@@]23CO[C@]2(CO)C[C@@H](O)CC3[C@@]12CC(c1ccoc1)OC2=O (stereo partly specified)	inactive	inactive		
O=C(C1OC1/C=C/c1ccc2c(c1)OCO2)N1CCCCC1 (stereo unspecified)	inactive	inactive		
OC[C@@]1(O)CO[C@@H](OC[C@H]2O[C@@H](OCc3ccccc3)[C@H](O)[C@@H](O)[C@@H]2O)[C@@H]1O	inactive	inactive		
COc1cc(C(O)C2COC(c3ccc(OC4OC(CO)C(O)C(O)C4O)c(OC)c3)C2CO)ccc1O (stereo unspecified)	inactive	inactive		
CC(=O)/C=C/C1C(C)CC(O[C@@H]2O[C@H](CO)[C@@H](O)[C@H](O)[C@H]2O)CC1(C)C (stereo partly specified)	inactive	inactive		
CC1(C)CC[C@]2(C(=O)O)CC[C@]3(C)C(=CCC4[C@@]5(C)C(=O)C[C@H](O)[C@@](C)(CO)C5CC[C@]43C)[C@@H]2C1 (stereo partly specified)	inactive	inactive		
CC1(C)COC(=O)[C@@H]1O[C@@H]1O[C@H](CO)[C@@H](O)[C@H](O)[C@H]1O	inactive	inactive		
COc1ccc(C2C(C(=O)O)C(C(=O)O)C2c2ccc(OC)cc2O[C@@H]2O[C@H](CO)[C@@H](O)[C@H](O)[C@H]2O)c(O[C@@H]2O[C@H](CO)[C@@H](O)[C@H](O)[C@H]2O)c1 (stereo partly specified)	inactive	inactive		
C=C1CCC2[C@@](C)(C(=O)O)CCC[C@@]2(C)[C@@H]1CCc1ccoc1 (stereo partly specified)	inactive	inactive		
CC(=O)O[C@@]1(C)[C@@H]2CC(=C(C)C)C(=O)C[C@@]2(C)CC[C@H]1OC(=O)C1(C)OC1C (stereo partly specified)	inactive	inactive		
COc1ccc(Oc2c(Cl)cnn(C3c4ccccc4-c4ccccc43)c2=O)cc1	inactive	inactive		
CC(=O)/C=C/C1(O)C(C)(C)CC(O)CC1(C)O (stereo unspecified)	inactive	inactive		
CC(=O)OCC1OC(O[C@H]2CC[C@]34C[C@]35CC(O)[C@]3(C)[C@@H]([C@H](C)CC/C=C(\C)C(=O)O)C(O)C[C@@]3(C)C5CC[C@H]4C2(C)C)C(O)C(O)C1OC1OCC(O)C(O)C1O (stereo partly specified)			-3.42% [at 11.6 µM]	-5.4% [at 11.5 µM]

Structure (SMILES)	Potency [1]	Potency [2]	activity, negative = inhibition [1]	redox activity (% of DA3003) [2]
O=C(COCC(=O)N1CCN(C(c2ccccc2)c2ccccc2)CC1)Nc1ccc(Cl)cc1C(=O)O	inactive	inactive		
CC1(C)C=Cc2c(ccc3c2N=C2C(C)(C)[C@@H]4C[C@]56CCCN5C(=O)[C@@]4(C[C@]23O)NC6=O)O1	inactive	inactive		
OC[C@H]1O[C@@H](OCc2ccccc2)[C@H](O[C@@H]2OC[C@@H](O)[C@H](O)[C@H]2O)[C@@H](O)[C@@H]1O	inactive	inactive		
C=C(COC(=O)C(C)C)C1Oc2cc(C(C)=O)ccc2C1OC(=O)C(C)C (stereo unspecified)	inactive	inactive		
Cc1cc(O[C@@H]2O[C@H](COC(=O)CC(=O)O)[C@@H](O)[C@H](O)[C@H]2O)c(C(C)C)cc1O	inactive	inactive		
COc1ccc(C(=O)NCc2cc(C(C)C)no2)cc1OC1CCN(C)CC1	inactive	inactive		
CC(CCc1ccc(O)cc1)O[C@@H]1O[C@H](CO[C@@H]2OC(CO)[C@H](O)[C@H]2O)[C@@H](O)[C@H](O)[C@H]1O (stereo partly specified)	inactive	inactive		
O=C(O)c1ccnc2cc(C(OCC3CCC(F)(F)CC3)c3ccccc3Cl)[nH]c12 (stereo unspecified)	inactive	inactive		
CC(C)(O)C1OC1C1=CC(=O)C2(C)OC2C1O (stereo unspecified)	inactive	inactive		
Cn1c2ccc(NC(=O)c3ccccc3)cc2c(=O)n2nc(C(=O)O)cc12	inactive	inactive		
C=C1CC[C@H]2[C@@](C)(CCC(OC3OC(CO)C(O)C(O)C3O)[C@@]2(C)CO)C1C(=O)CC1=CCOC1=O (stereo partly specified)	inactive	inactive		
CCOc1ccc(-c2cc(NC(=O)c3c(F)cccc3F)c(C(=O)O)s2)cc1	12 µM (active)	inactive		
CC1(C)CC[C@]2(C(=O)O[C@@H]3O[C@H](CO)[C@@H](O)[C@H](O)[C@H]3O)CC[C@]3(C)C(=CCC4[C@@]5(C)C[C@@H](O)[C@H](O)[C@@](C)(CO)C5[C@H](O)C[C@]43C)C2C1 (stereo partly specified)	inactive	inactive		
CN(C)c1ccc(C2O[C@@H](c3ccccc3)C[C@H](c3ccccc3)O2)cc1 (stereo partly specified)	inactive	inactive		
Nc1nc2c(nc(Sc3ccc(Cl)cc3)n2[C@@H]2O[C@@H]3COP(=O)(O)O[C@H]3[C@H]2O)c(=O)[nH]1	inactive	inactive		
CC1=C(C(=O)OC2OC(COC3OC(CO)C(O)C(O)C3O)C(O)C(O)C2O)C(C)(C)CCC1 (stereo unspecified)	inactive	inactive		
COc1ccc(/C=C/C(=O)N2CCCC2)cc1	inactive	inactive		
C[C@@H]1O[C@@H](O[C@H]2[C@H](O[C@H]3[C@H](O[C@H]4CC[C@@]5(C)C(CC[C@]6(C)C5CC=C5[C@@H]7CC(C)(C)C[C@@H](O)[C@]7(C)CC[C@]56C)[C@@]4(C)CO)O[C@H](C(=O)O)[C@@H](O)[C@@H]3O)O[C@H](CO)[C@H](O)[C@@H]2O)[C@H](O)[C@H](O)[C@H]1O (stereo partly specified)			4.57% [at 11.6 µM]	10.7% [at 11.5 µM]
CC1=CC23[C@H](C=C(C(=O)O)[C@@H]2COC(=O)[C@]3(O)CO)[C@@H]1C (stereo partly specified)	inactive	inactive		
CCOc1ccc(-c2nn3ncccc3c2-c2ccc(S(C)(=O)=O)cc2)cc1	inactive	inactive		
COc1cc2nc(=NC(=O)c3cccnc3)n3c(c2cc1OC)NCC3	inactive	inactive		

Structure (SMILES)	Potency [1]	Potency [2]	activity, negative = inhibition [1]	redox activity (% of DA3003) [2]
Cc1cc(=O)oc2cc(NC(=O)[C@H](CCC(=O)O)NC(=O)[C@H](CC(C)C)NC(=O)[C@H](CC(C)C)NC(=O)OCc3ccccc3)ccc12 (Cbz-Leu-Leu-Glu-{AMC})	inactive	inactive		
CC(C)=CCC[C@](C)(O[C@@H]1O[C@H](CO[C@@H]2OC[C@H](O)[C@H](O)[C@H]2O)[C@@H](O)[C@H](O)[C@H]1O)[C@H]1CC[C@]2(C)[C@@H]1[C@H](O)C[C@@H]1[C@@]3(C)CC[C@H](O[C@@H]4O[C@H](CO)[C@@H](O)[C@H](O)[C@H]4O[C@@H]4O[C@H](CO)[C@@H](O)[C@H](O)[C@H]4O)C(C)(C)[C@@H]3CC[C@]12C	inactive	inactive		
COCC1OC(n2cnc3c(=O)[nH]cnc32)C(O)C1O (stereo unspecified)	inactive	inactive		
COc1ccnc(CCc2nc3ncccc3[nH]2)c1	inactive	inactive		
C=C[C@H]1[C@H](O[C@@H]2O[C@H](CO)[C@@H](O)[C@H](O)[C@H]2O)OC=C(C(=O)OC)[C@H]1CC=O	inactive	inactive		
CC(C)CC(NC(=O)OCc1ccccc1)C(=O)NC(CC(C)C)C(=O)NC(CCC(=O)O)C(=O)Nc1ccc2ccccc2c1 (stereo not drawn) (Cbz-Leu-Leu-Glu-βNA; configuration not given here)	inactive	inactive		
COc1cccc2c1c(O)c(C(=O)N(C)c1ccc(C(F)(F)F)cc1)c(=O)n2C	inactive	inactive		
COC(=O)C1=CO[C@@H](O[C@@H]2O[C@H](CO)[C@@H](O)[C@H](O)[C@H]2O)[C@@H]2[C@@H](C(=O)O)CC[C@H]12	inactive	inactive		
Cc1onc(-c2ccccc2Cl)c1C(=O)N(C)c1ccc(Cl)cc1	inactive	inactive		
CN1CCN(C(=O)c2cc3cc(Cl)ccc3[nH]2)CC1	inactive	inactive		
CC1=CC(=O)C2C(C)(C)CCC[C@]2(C)[C@H]1CC[C@H](C)CC(=O)O (stereo partly specified)	inactive	inactive		
O=C(OC[C@H]1O[C@H](O[C@H]2CO[C@H](CO)[C@@H](O)[C@@H]2O)[C@H](O)[C@@H](O)[C@H]1O)c1ccccc1	inactive	inactive		
CC(C)CC(=O)NCCn1cc(C(=O)O)c(=O)cc1C(O)c1ccccc1 (stereo unspecified)	inactive	inactive		
CC(C)c1c(NC(=O)Nc2ccc(Cl)cc2)c(=O)n(-c2ccccc2)n1C	inactive	inactive		
CC1(CO)CCCC2(C)C1C(OC(=O)c1ccccc1)CC1C(=O)OCC12O (stereo unspecified)	inactive	inactive		
CC1(C)CC[C@]2(C(=O)O[C@@H]3O[C@H](CO)[C@@H](O)[C@H](O)[C@H]3O)CC[C@]3(C)C(=CCC4[C@@]5(C)CC[C@H](O[C@H]6O[C@H](CO)[C@@H](O)[C@H](O[C@@H]7O[C@H](CO)[C@@H](O)[C@H](O)[C@H]7O)[C@H]6O)C(C)(C)C5CC[C@]43C)[C@@H]2C1 (stereo partly specified)			-0.923% [at 11.6 µM]	12.2% [at 11.5 µM]
CC(C)=C1CC2[C@](C)(CC[C@@H](OC(=O)C3(C)OC3C)[C@@]2(C)O)CC1=O (stereo partly specified)	inactive	inactive		
CC(CCO)CCC1C2(C)CCCC(C)(C)C2CC[C@@]1(C)O (stereo partly specified)	inactive	inactive		
C[C@@H](c1ccccc1)N(C(N)=NC#N)c1cccc2ncccc12	inactive	inactive		
C=C(C)[C@@H]1CC[C@]2(C(=O)O)CC[C@]3(C)[C@H](CCC4[C@@]5(C)CCC(=O)C(C)(C)C5C(O)C[C@]43C)C12 (stereo partly specified)	inactive	inactive		
C=C1CCC(OC(C)=O)C2(C)CC3OC(=O)C(C)=C3CC12 (stereo unspecified)	inactive	inactive		
